# DT40 TDP1 CPT: qHTS for Inhibitors of human tyrosyl-DNA phosphodiesterase 1 (TDP1): qHTS in cells in presence of CPT; chicken DT40 Tdp1-/-;hTDP1 cells + 20 nM CPT, ATP luminescence, 48 h; Potency, µM (doses to about 46.2 µM), for inactives: at the top dose activity change, negative = growth inhibition, most hits filed as inhibitors; 12% of 420,000 active; AID 686979, 2013; also: potency is read from the fitted curve at half-maximal effect; % is scaled to controls: 0 for no effect and ±100 for the full control effect; nearly all actives have a fitted effect of over 55% in size
#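 Chicken DT40 Tdp1-/- cells stably complemented with human TDP1 were seeded at 400 cells/well in medium containing 20 nM camptothecin, exposed to pin-transferred compounds, and grown at 37 °C for at least 48 hr. Viability was read as ATP luminescence.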
# HepG2 viability: qHTS for Inhibitors of TGF-b: Cytotox Counterscreen; AID 588856, 2011; 0.76% of 410,000 active; HepG2 CAGA-GFP viability, ATP luminescence, 18 h; Potency, µM (titrated, usually from 46.1 µM), without a hit: at the top dose activity change, negative = cytotoxicity, actives largely listed as cytotoxic; also: potency is read from the fitted curve at half-maximal effect
#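 HepG2 CAGA-GFP cells (1000/well, DMEM with 1% FBS) received compound, then TGF-beta at 500 pg/mL final, and were incubated 18 hours at 37 degrees C. Viability was read by CellTiter-Glo luminescence. Media-only wells were set as complete cell-killing and DMSO as no toxicity.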
# TDP1 cell noCPT: qHTS for Inhibitors of human tyrosyl-DNA phosphodiesterase 1 (TDP1): qHTS in cells in absence of CPT. DT40 Tdp1-/- hTDP1 cells, no CPT, ATP luminescence, 48 h. Potency, µM (highest dose often 46.2 µM), inactives show at the highest dose activity change, negative = growth inhibition, usual class: inhibitors. 15% of 420,000 active. AID 686978, 2013; also: potency is read from the fitted curve at half-maximal effect; % is scaled to controls: 0 for no effect and ±100 for the full control effect; nearly all actives have a fitted effect of over 55% in size
#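 Seeded 400 DT40-hTDP1 cells/well (vehicle DMSO, no 20 nM CPT); pinned compounds; ≥48 hr at 37 °C; CellTiter-Glo luminescence as viability measure.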
# TDP1 inh: qHTS Assay for Inhibitors of Tyrosyl-DNA Phosphodiesterase (TDP1); recombinant TDP1, AlphaScreen DNA substrate cleavage; Potency, µM (doses to about 130 µM), without a hit: top-dose activity change, negative = inhibition, hits mostly inhibitors; 0.28% of 350,000 active; also: potency is read from the fitted curve at half-maximal effect; % is scaled to controls: 0 for no effect and ±100 for the full control effect; nearly all actives have a fitted effect of over 40% in size
# Target sequence (Q9NUW8 whole entry, looked up): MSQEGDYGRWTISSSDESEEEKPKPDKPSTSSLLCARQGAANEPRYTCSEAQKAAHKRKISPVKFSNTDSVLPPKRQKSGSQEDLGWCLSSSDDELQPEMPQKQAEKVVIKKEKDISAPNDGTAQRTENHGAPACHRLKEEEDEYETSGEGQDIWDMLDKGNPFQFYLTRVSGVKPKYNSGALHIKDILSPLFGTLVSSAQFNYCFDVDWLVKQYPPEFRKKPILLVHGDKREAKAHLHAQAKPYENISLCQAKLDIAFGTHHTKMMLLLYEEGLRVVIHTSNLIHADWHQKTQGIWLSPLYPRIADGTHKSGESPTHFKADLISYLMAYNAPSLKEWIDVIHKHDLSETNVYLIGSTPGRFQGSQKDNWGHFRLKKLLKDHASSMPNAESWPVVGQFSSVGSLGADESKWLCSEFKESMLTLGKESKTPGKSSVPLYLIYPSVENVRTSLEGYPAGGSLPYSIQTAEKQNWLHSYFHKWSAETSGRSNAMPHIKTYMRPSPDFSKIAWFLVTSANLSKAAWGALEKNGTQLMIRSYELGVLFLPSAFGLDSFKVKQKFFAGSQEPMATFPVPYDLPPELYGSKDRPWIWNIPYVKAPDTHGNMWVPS
#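 Steps: enzyme plus compound, 15 min RT; add biotin/phosphotyrosine-FITC oligonucleotide (15 nM final), react 5 min; add donor/acceptor beads (10 ug/ml final), 10 min; read AlphaScreen. Tdp1 at 1 nM final.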
# IL1B secr inh: qHTS for Inhibitors of Inflammasome Signaling: IL-1-beta AlphaLISA Primary Screen | THP-1 LPS/ATP IL-1B secretion, AlphaLISA, 16 h; active compounds read low | activity change, % at 57.5 µM | 4.7% of 360,000 active | AID 743279, 2014; in the data active = activity change below about -50%; inconclusive = mostly about -30% to -49%; also: % is scaled to controls: 0 for no effect and ±100 for the full control effect
#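 THP-1 cells pretreated 1 hr with compounds (up to 57.5 uM final), then stimulated with LPS (250 ng/mL final) plus ATP (1.25 mM final); secreted IL-1B measured by AlphaLISA after 16 hr, decreased signal indicating inhibition.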
# TGFb inhibitor: qHTS for Inhibitors of TGF-b; Potency, µM (doses to about 46.1 µM), for the others: at the top dose activity, negative = inhibition, actives largely listed as inhibitors; AID 588855, 2011; 1.2% of 410,000 active; HepG2 CAGA-GFP TGF-b/SMAD3 reporter, GFP fluorescence, 18 h; TGF-beta stimulated, 500 pg/mL final; also: potency is read from the fitted curve at half-maximal effect; % is scaled to controls: 0 for no effect and ±100 for the full control effect; nearly all actives have a fitted effect of over 65% in size
#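 Using HEPG2 CAGA-GFP reporter cells at 1000 cells/well, we pinned test compounds, stimulated with recombinant TGF-beta (500 pg/mL final) and measured total well GFP after 18 h.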
# Numbers without * were called inactive; ? = inconclusive; / = not tested or not shown; ! = not confirmed by another sample; [ ] = dose if it differs, or a comment. Hits are enriched below; roughly 19% of the tested compounds scored in any of these assays. Unless noted, calls follow the shape of the dose curve; as a rule, active = well fitted curve in the direction sought with a large enough effect; inconclusive = small, poorly fitted or top-dose-only effect, or another doubt; inactive = no such curve, though single readings can be large; an effect the other way counts as inactive or inconclusive.
SMILES,DT40 TDP1 CPT,HepG2 viability,TDP1 cell noCPT,TDP1 inh,IL1B secr inh,TGFb inhibitor
Cc1ccccc1CNC(=O)Nc1ccc2c(c1)N(C)C(=O)c1ccccc1S2,16.4µM*,-32.8%,16.4µM*,8.6%,/,7.08µM*
CCOC(=O)c1ccc(-c2ccc(N3C(c4cccc(OC)c4)=Cc4ccc(F)cc4C3CC(C)=O)cc2)cc1F (stereo not drawn),-22.6%,/,-17.4%,/,30.8,/
COCCNC(=O)C1CCCN(C(=O)c2ccc3c(c2)C(C)(C)CCC3(C)C)CC1 (stereo not drawn),13µM*,-27.7%,?,/,-5.0,1.0%
COc1cn(CC(=O)Nc2c(C)cc(C)cc2C)c(CN2CCCCC2)cc1=O,13.8%,1.2%,-8.8%,2.5%,/,0.6%
Cc1ncc2c(c1CNC(=O)c1ccc3c(c1)OCO3)CCN(C(=O)C1Cc3ccccc3O1)C2 (stereo not drawn),2.1%[9.04 µM],/,-5.1%,/,/,/
N#Cc1nc(Nc2cccc([N+](=O)[O-])c2)nc(NC2CCCC2)n1,/,/,/,4.2%,/,/
CC(C)C(OC(=O)CN1C(=O)COc2ccccc21)C(=O)NC1CCCCC1 (stereo not drawn),-25.3%,8.2%,?,-13.4%,36.3,0.2%
Cc1cc(=O)n2[nH]c(C)c(-c3ccc(Cl)cc3)c2n1,23.1µM*,-17.3%,?,0.0%,0.7,-28.4%
COc1ccc(CCCn2ncc3c2nc(N)n2nc(-c4ccco4)nc32)cc1,/,/,/,9.2%,/,/
CCOc1ccc(-c2nc(Cn3c(=O)cc(C)c4c(C)nn(-c5ccc(C)cc5)c43)c(C)o2)cc1,-17.3%,5.3%,0.8%,3.2%,/,-11.9%
CCOC(=O)Cc1c(C)nc2c(-c3cccc(Br)c3)c[nH]n2c1=O,9.2µM*,-22.0%,4.11µM*,11.0%,36.4,-28.4%
C#CCOCCOCCOCCNc1nc(N2CCN(C(=O)CCCCCCCCCCNC(=O)[C@H](CCCCN)n3cc(C)nn3)CC2)nc(N2CCN(C(=O)CCCCCCCCCCNC(=O)[C@@H]([C@H](C)O)n3cc(C)nn3)CC2)n1,?,-40.6%,?,2.9%,-60.0*,?
O=S(=O)(Nc1cccc2cccnc12)c1cccs1,/,-18.4%,/,1.3%,/,2.24µM*
Cc1ccc(C(=O)N2CCN(S(=O)(=O)c3ccc(Br)cc3)CC2)o1,0.0%,-8.8%,-29.5%,3.8%[0.0935 µM],-0.4,-3.6%
CC1=C(C(=O)Nc2ccccc2)C(CC(C)C)n2nc(SCc3ccccc3C)nc2N1 (stereo not drawn),?,-12.9%,?,0.0%,/,-4.3%
CCCC(=O)Nc1ccc2c(c1)nc(CN1CCN(C(=O)OCC)CC1)n2CC,3.66µM*,-6.6%,2.31µM*,/,75.2,-4.1%
COc1ccc(NC(=O)Nc2ccc(F)cc2)cn1,16.4µM*,-4.7%,7.31µM*,/,-2.8,5.4%
CN(C)c1ccc(-c2nnc(SCC(=O)NCc3ccco3)n2C)cc1,-7.6%,-13.9%,-17.6%,/,/,-3.9%
Cc1ccc2nc(-c3ccc(NC(=O)CCS(=O)(=O)c4ccccc4)cc3)sc2c1,?,-23.9%,25.9µM*,-2.3%,-23.3,-6.1%
Cc1cc(C=Nc2ccc(/C=C/c3ccnc4ccccc34)cc2)ccc1N(C)C,15.8µM*,-40.0%,17.8µM*,/,/,-12.6%
CC(=O)NCCNC(=O)c1cnn(-c2nccc(-c3cc(C)sc3C)n2)c1C,?,/,-7.1%,/,/,/
Cc1cc(C)nc(NC2=NCCN2C(=O)NC2CCCCC2)n1,?,2.8%,16.4µM*,4.7%,15.8,0.0%
Cc1ccc(NS(=O)(=O)c2ccc(-n3cccn3)cc2)c(Br)c1,18.4µM*!,-21.9%,16.4µM*,0.0%,22.6,0.0%
CC(C)(C)OC(=O)N(Cc1ccccc1)Cc1ccccc1OCc1cccc(NC(=O)c2ccccc2)c1,16.4µM*,-2.1%,16.4µM*,/,8.3,-22.0%
CCOc1ccccc1C(=O)NCC(=O)NNC(=O)CN(C)S(=O)(=O)c1ccc(Cl)cc1,20.6µM*,-14.7%,11.6µM*,/,-3.7,-2.1%
SMILES,DT40 TDP1 CPT,HepG2 viability,TDP1 cell noCPT,TDP1 inh,IL1B secr inh,TGFb inhibitor
CO[C@H]1C[C@@H]2C[C@H](O)C[C@@H](CC(=O)O[C@@H](/C=C\CC(C)C)C[C@@H]3CC[C@H](C)[C@@H](C1)O3)O2,/,/,/,7.9%[21 µM],/,/
COc1ccc(NC(=O)C2Cc3c(-c4ccc5c(c4)OCO5)ccnc3O2)cc1 (stereo not drawn),5.17µM*,-28.1%,8.2µM*,/,10.6,-13.0%
COc1cccc(NC(=O)C2(C)CCN2Cc2ccccc2OC(F)F)c1 (stereo not drawn),20.6µM*,-16.7%,16.4µM*,/,-12.9,-14.0%
Cc1cccc(Cn2cc(S(=O)(=O)c3cccc(Cl)c3)c(=O)c3cc(F)c(N4CCOCC4)cc32)c1,-0.6%,6.4%,-18.4%,6.2%,/,-0.2%
Cc1sc2ccccc2[n+]1CCc1ccccc1,6.31µM*,-58.2%,3.16µM*,/,/,?
CCC(C)c1ccc(NC(=S)Nc2ccc(OC)c(OC)c2)cc1 (stereo not drawn),?,-21.2%,?,4.7%,-13.2,-23.4%
Cc1ccc(-c2nc3cccc(C)n3c2Nc2ccc3c(c2)OCO3)o1,23.1µM*,-32.7%,?,11.8%,/,?
CC(C)(C)NC(=O)C(C1CC1)n1c(=O)c(-c2cc3ccccc3[nH]2)nc2ccccc21 (stereo not drawn),18.4µM*,/,?,/,-14.0,/
CCC(C(=O)NC1CCCC1)n1c(-c2ccccn2)nc2ccccc21 (stereo not drawn),7.31µM*,/,8.2µM*,/,28.4,/
Cc1nnc(N2C(=O)c3cccc4c([N+](=O)[O-])ccc(c34)C2=O)s1,7.31µM*,-23.2%,4.61µM*,5.9%,-95.4*,?
Cn1nc(C(=O)Nc2ccc(F)c(Cl)c2)c2c1-c1ccccc1S(=O)(=O)C2,-16.0%,-6.3%,-12.7%,5.2%,/,10.5%

# Screening results: PubChem BioAssay, National Center for Advancing Translational Sciences (NCATS)
